ASM inhibitor: Inhibitors of Secretory Acid Sphingomyelinase (S-ASM): qHTS; Sphingomyelin phosphodiesterase (Homo sapiens), P17405; placental ASM, HMU-PC fluorogenic substrate, 60 min; Potency, µM (titrated, usually from 57.5 µM), usual class: inhibitors; 340,000 compounds, 0.006% hits; AID 504937, 2011
Target sequence (P17405 47-631 limits assumed): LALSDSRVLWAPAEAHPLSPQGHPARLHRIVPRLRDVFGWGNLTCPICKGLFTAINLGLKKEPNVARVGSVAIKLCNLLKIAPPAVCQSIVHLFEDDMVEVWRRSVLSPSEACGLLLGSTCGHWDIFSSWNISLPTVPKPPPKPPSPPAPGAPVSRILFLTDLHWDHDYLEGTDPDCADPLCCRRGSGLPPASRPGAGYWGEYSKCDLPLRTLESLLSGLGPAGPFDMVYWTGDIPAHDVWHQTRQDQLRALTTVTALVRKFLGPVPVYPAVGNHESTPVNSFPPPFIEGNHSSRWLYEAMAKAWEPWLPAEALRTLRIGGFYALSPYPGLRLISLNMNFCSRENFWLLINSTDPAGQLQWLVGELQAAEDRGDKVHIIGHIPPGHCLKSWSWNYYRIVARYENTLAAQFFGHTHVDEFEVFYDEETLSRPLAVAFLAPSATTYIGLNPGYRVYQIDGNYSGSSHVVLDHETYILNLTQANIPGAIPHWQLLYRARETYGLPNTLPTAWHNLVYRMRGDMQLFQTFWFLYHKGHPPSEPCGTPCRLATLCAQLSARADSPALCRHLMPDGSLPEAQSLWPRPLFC
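Fluorogenic HMU-PC substrate (9 uM final) is turned over by placental ASM in 60 min at 37 C after a 10 min compound preincubation. Reaction ended by alkaline stop (pH 10), with fluorescence read at 386/447 nm.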
TGFb inhibitor: qHTS for Inhibitors of TGF-b; HepG2 CAGA-GFP TGF-b/SMAD3 reporter, GFP fluorescence, 18 h; TGF-beta stimulated, 500 pg/mL final; Potency, µM (highest dose often 46.1 µM), usual class: inhibitors; 410,000 compounds, 1.2% hits; further: nearly all actives have a fitted effect of over 65% in size
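Inhibition was scored as loss of TGF-beta-induced (500 pg/mL final, 18 hours, 37 degrees C) GFP in HEPG2 cells carrying a CAGA-GFP reporter, in DMEM with 1% FBS. Well GFP was summed per cell; Activity was normalised to unstimulated and stimulated DMSO wells, then concentration-response fitting.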
DT40 TDP1 CPT: qHTS for Inhibitors of human tyrosyl-DNA phosphodiesterase 1 (TDP1): qHTS in cells in presence of CPT. chicken DT40 Tdp1-/-;hTDP1 cells + 20 nM CPT, ATP luminescence, 48 h. Potency, µM (top dose mostly 46.2 µM), usual class: inhibitors. 420,000 compounds, 12% hits. AID 686979, 2013; further: nearly all actives have a fitted effect of over 55% in size
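Cell growth measured by CellTiter-Glo luminescence after a minimum 48 h, 37 C compound exposure with 20 nM CPT in Tdp1-knockout DT40 cells stably expressing hTDP1, seeded 400/well; qHTS titration format.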
IL1B secr inh: qHTS for Inhibitors of Inflammasome Signaling: IL-1-beta AlphaLISA Primary Screen; AID 743279, 2014; THP-1 LPS/ATP IL-1B secretion, AlphaLISA, 16 h; hits give low values; 360,000 compounds, 4.7% hits; activity change, % at 57.5 µM; in the data active means activity change below about -50%; inconclusive means mostly about -30% to -49%
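Secreted IL-1B measured by AlphaLISA bead assay after 16 h compound exposure of THP-1 cells; compounds (final up to 57.5 uM) added 1 h before LPS (250 ng/mL) and ATP (1.25 mM) stimulation; lower signal means less secretion.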
HepG2 tox: qHTS for Inhibitors of TGF-b: Cytotox Counterscreen; 410,000 compounds, 0.76% hits; HepG2 CAGA-GFP viability, ATP luminescence, 18 h; Potency, µM (highest dose often 46.1 µM), most hits filed as cytotoxic
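CellTiter-Glo luminescence gave cytotoxicity after 18 hours at 37 degrees C. The cells were HepG2 CAGA-GFP in 1% FBS DMEM, stimulated with 500 pg/mL TGF-beta after compound addition. %Activity was normalised to no-cell wells (complete cell-killing) and DMSO (no toxicity), and curves were fitted and classified.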
TDP1 cell noCPT: qHTS for Inhibitors of human tyrosyl-DNA phosphodiesterase 1 (TDP1): qHTS in cells in absence of CPT | 420,000 compounds, 15% hits | AID 686978, 2013 | DT40 Tdp1-/- hTDP1 cells, no CPT, ATP luminescence, 48 h | Potency, µM (highest dose often 46.2 µM), most hits filed as inhibitors; further: nearly all actives have a fitted effect of over 55% in size
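Chicken DT40 Tdp1-/- cells stably complemented with human TDP1 were seeded at 400 cells/well with DMSO in place of 20 nM camptothecin. After compound pinning, cells grew at least 48 hr at 37 °C; viability read by CellTiter-Glo luminescence.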
Numbers stand for hits; i = inactive; ? = inconclusive; nt = not tested or not shown; [ ] = remark or other dose. Sampled rows, rich in hits. Any-hit rate of the full collection: about 19%. Unless noted, the call rests on the fitted dose curve; in most records, active means well fitted curve in the direction sought with a large enough effect; inconclusive means small, poorly fitted or top-dose-only effect, or another doubt; inactive means no such curve, though single readings can be large; an effect the other way counts as inactive or inconclusive.

SMILES	ASM inhibitor	TGFb inhibitor	DT40 TDP1 CPT	IL1B secr inh	HepG2 tox	TDP1 cell noCPT
Cc1cc(OCC(=O)OC(C)C(=O)NC2CC2)c(C(C)C)cc1Cl (stereo unspecified)	nt	i	?	i	i	?
Fc1ccc(-c2nnn3c2nc(NCc2ccccc2)c2ccccc23)cc1	i	i	i	i	i	?
COc1ccc(NC(=O)CN(C)C(=O)c2cn(-c3ccccc3)nc2-c2ccc(F)cc2)cc1	i	?	?	-53	i	?
CN(C)Cc1ccccc1Sc1cccc2ccccc12	nt	i	?	?	i	?
C/C(=N\O)C(=O)C(CN1CCCCC1)CN1CCCCC1	i	i	2.9µM	i	i	2.6µM
C/C(=N\NC(=O)c1ccccc1)c1c(C)[nH]n(-c2ccccc2)c1=O	i	?	0.146µM	i	i	0.411µM
COc1ccc2c(c1)c1c(c(=O)n(-c3ccc(OC)c(OC)c3)c(=O)n1Cc1ccccc1C)n2C	nt	i	i	nt	i	i
CCOC(=O)c1c(-c2ccccc2)nnn1-c1nc(OC)nc(N2CCOCC2)n1	i	i	23.1µM	i	i	16.4µM
COC(=O)N/N=C/c1cn(Cc2ccc(F)cc2)c2ccccc12	i	5µM	i	i	i	?
CC(=O)c1c(N2CCN(Cc3ccc4c(c3)OCO4)CC2)nc(=S)n(-c2ccccc2)c1C	i	i	?	i	i	18µM
COc1ccc(C2=C(Nc3ccccc3)c3ccccc3C2=O)cc1	?	?	i	i	i	?
CCOC(=O)N1CCc2c(sc(NC(=O)C3COc4ccccc4O3)c2C(N)=O)C1 (stereo unspecified)	i	i	?	i	i	?
COc1ccc(-c2csc(NCc3ccco3)n2)cc1C	i	?	i	-52	i	?
Nc1ccc2c(c1)OCCOCCOCCOCCOCCO2	i	i	i	i	i	i
COc1ccc(Cl)cc1N=Cc1c(O)c2ccccc2oc1=O	i	i	16µM	i	i	?
CCOC(=O)C1=CN(Cc2cccc(Br)c2)S(=O)(=O)N(CC)C1C (stereo unspecified)	i	?	?	i	i	?
CCOC(=O)c1c(NC(=O)CN2C(=O)NC3(CCC(C)CC3)C2=O)sc(C)c1-c1ccc(C)cc1 (stereo unspecified)	i	i	20.6µM	i	i	18.4µM
N#CCN1CCN(CCC(=O)Nc2ccc(OCc3ccccc3)cc2)CC1	i	i	i	i	i	23µM
CCCc1nc(SCC(=O)O)c2sc(=S)n(-c3ccccc3)c2n1	i	i	i	i	i	i
COc1cccc(OCC(=O)Nc2cc(Cl)ccc2Oc2ccccc2)c1	i	i	i	i	i	i
Cc1ccc(S(=O)(=O)NC(C)C(=O)NC2CC2)cc1 (stereo unspecified)	i	i	i	i	i	i
Cc1ccc2c(c1)C(c1ccc(F)cc1)N(C(=O)c1cccc(C(F)(F)F)c1)CC(=O)N2 (stereo unspecified)	nt	?	?	nt	i	?
O=C(Nc1cccc(NC(=O)c2cccs2)c1)c1ccc(Br)o1	i	i	i	i	i	21µM
Cc1ccc(S(=O)(=O)Nc2ccccc2-c2nc3ccccc3[nH]c2=O)cc1	i	i	i	i	i	?
COC(=O)c1c(C)[nH]c(C(=O)NCc2ccco2)c1C	i	i	i	i	i	i
SMILES	ASM inhibitor	TGFb inhibitor	DT40 TDP1 CPT	IL1B secr inh	HepG2 tox	TDP1 cell noCPT
Cn1cc(S(=O)(=O)N2CCCC2)cc1C(=O)O	i	i	i	i	i	i
CC(O)(COc1ccccc1)c1ccc2c(c1)CN(Cc1cccc3cccnc13)CCO2 (stereo unspecified)	nt	nt	i[9.04 µM]	nt	nt	?
O=c1cnc(-c2ccc(Cl)cc2)cn1O	i	i	i	i	i	i
CC(=O)N1CCCC1c1nc2ccccc2n1Cc1ccccc1Cl (stereo unspecified)	nt	i	?	nt	i	18µM
O=C(CC(SCCO)c1ccc2c(c1)OCO2)c1ccco1 (stereo unspecified)	i	i	21µM	-56	i	18µM
O=C(COc1ccc(F)cc1)Nc1nnc(S(=O)(=O)N2CCc3ccccc32)s1	nt	13µM	?	nt	i	?
Cc1ccccc1CN1CCC(Oc2ccc(C(=O)NCc3ccccn3)cc2)CC1	i	i	?	i	i	?
CCc1c(-c2ccccc2OC)ncn1Cc1cccc(-c2ccccc2)c1	nt	nt	0.65µM	-53	nt	0.52µM
COc1ccc(-c2c(C)c3ccc(O)c(CN4CCCC4)c3oc2=O)cc1	nt	i	?	nt	i	14.6µM
Cc1sc(NC(=O)C2C3CCC(C3)C2C(=O)O)c(C(N)=O)c1-c1ccc(C(C)(C)C)cc1 (stereo unspecified)	i	i	?	i	i	12µM
COCCNC(=O)c1cc2c(=O)n(C)c3ccccc3c2n1C	i	i	i	i	i	i
CNc1snc(C)c1C(=O)OC(C)C(=O)c1ccc(F)cc1 (stereo unspecified)	i	i	18.4µM	i	i	20.6µM
Cc1ccc(Cn2c(C)c3cnn(CC(=O)NC4CCCC4)c(=O)c3c2C)cc1	i	i	?	i	i	?
COc1ccc(CC(N)c2csc(NC(=O)c3cccc(OC(F)(F)F)c3)n2)cc1 (stereo unspecified)	nt	?	14.6µM	-60.2	i	11.6µM
C=CCOc1ccc(CNc2ccc3[nH]c(=O)[nH]c3c2)cc1OC	i	i	i	i	i	i
O=C1c2ccccc2C(=O)C1c1ccnc2ccccc12	i	i	5.8µM	i	i	13µM
COc1ccc(-n2c(=S)[nH]c3cc(C(=O)Nc4ccc(F)cc4)ccc3c2=O)c(OC)c1	i	i	16.4µM	?	i	?
CC(C)C1N=C2c3ccccc3N=C(SCc3cc(=O)n4cc(Cl)ccc4n3)N2C1=O (stereo unspecified)	i	i	?	i	i	14.6µM
COc1ccc(NC(=O)c2cc(C3CCCCN3S(=O)(=O)Cc3ccccc3)on2)c(C)c1 (stereo unspecified)	nt	i	i	i	i	i
CCc1c(C)sc(NC(=S)N2CCN(CC)CC2)c1C(=O)OC	i	i	?	-56.1	i	?
CCOC(=O)N1CCN(C(=O)C(NC(=O)c2ccc(C(C)(C)C)cc2)C(C)C)CC1 (stereo unspecified)	i	i	8.2µM	i	i	2.31µM

High-throughput results: PubChem BioAssay, National Center for Advancing Translational Sciences (NCATS)
